Shown are actives, neighbours in structure and some others; about 7.6% of the full set was active somewhere.
BRCA1 expr up: qHTS Assay to Identify Small Molecule Activators of BRCA1 Expression | MCF7-BRCA1-FFLuc reporter, luminescence, 48 h; response scale: scaled: vehicle 0%, 10 µM genistein 100% | Potency, µM (doses to about 46.1 µM), actives largely listed as activators | actives 1.1% (n = 380,000); further: nearly all actives have a fitted effect of over 80% in size
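Cells: MCF7-BRCA1-FFLuc, 2000/well. Exposure: 48 h, 37 °C, 5% CO2. Read: luminescence, 15 min post-substrate. Controls: genistein 10 microM (maximal activation), DMSO (neutral).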
RORgamma inh: qHTS for inhibitors of ROR gamma transcriptional activity | Drosophila S2 Gal4-RORgamma UAS-luciferase reporter, 20 h | Potency, µM (series often up to 53.6 µM), actives largely listed as inhibitors | actives 5.4% (n = 310,000) | Nuclear receptor ROR-gamma (Mus musculus), P51450 | AID 2551, 2010; further: nearly all actives have a fitted effect of over 60% in size
Target sequence (P51450 whole entry, looked up, the tested form may be a part): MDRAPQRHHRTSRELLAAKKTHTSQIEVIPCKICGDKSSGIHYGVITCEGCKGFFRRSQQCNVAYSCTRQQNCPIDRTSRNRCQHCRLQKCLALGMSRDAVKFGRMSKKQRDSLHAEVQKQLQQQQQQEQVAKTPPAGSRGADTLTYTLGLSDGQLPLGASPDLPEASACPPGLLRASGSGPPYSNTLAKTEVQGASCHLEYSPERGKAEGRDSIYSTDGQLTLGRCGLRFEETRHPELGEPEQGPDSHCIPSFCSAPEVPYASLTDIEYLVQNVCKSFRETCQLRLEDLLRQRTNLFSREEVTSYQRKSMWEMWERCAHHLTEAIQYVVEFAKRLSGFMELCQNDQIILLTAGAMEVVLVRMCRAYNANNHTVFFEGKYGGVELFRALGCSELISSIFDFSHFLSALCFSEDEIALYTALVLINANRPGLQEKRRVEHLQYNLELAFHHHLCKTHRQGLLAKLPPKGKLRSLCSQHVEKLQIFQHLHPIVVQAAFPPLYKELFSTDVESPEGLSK
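Stable Schneider cell line, Gal4 DNA-binding domain fused to ROR gamma, UAS-luciferase. Cmpd 1 hr RT → CuSO4 700 uM final → 20 hr RT → luciferase reagent 10 min → luminescence.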
Gal4-VP16 FLuc: VP16 counterscreen qHTS for inhibitors of ROR gamma transcriptional activity. Drosophila S2 Gal4-VP16 UAS-luciferase, luminescence, 20 h. Potency, µM (doses to about 53.6 µM), most hits filed as inhibitors. AID 2546, 2010. actives 3.5% (n = 310,000);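 further: Gal4-VP16 expression switched on by copper sulfate through the metallothionein promoter; nearly all actives have a fitted effect of over 50% in size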
Giardia killer: Small Molecules that selectively kill Giardia lamblia: qHTS. Giardia lamblia trophozoite viability. activity change, % at 7.66 µM, hits read low. AID 540267, 2011. actives 0.15% (n = 340,000); in the data active means activity change below about -80%; inconclusive means between about -30% and that limit;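 further: parasites exposed to compound for two days anaerobically before the ATP read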
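Viability, read as ATP luminescence: trophozoites at 100 cells/well, compound added, 48 hrs anaerobic at 37 deg C, then 15-30 min room-temperature development before reading.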
p53 reactivator: qHTS assay for re-activators of p53 using a Luc reporter | Potency, µM (highest dose often 92.2 µM), usual class: activators | H1299 p53-A138V BP100-luciferase reporter, luminescence, 24 h | actives 0.063% (n = 320,000); further: nearly all actives have a fitted effect of over 45% in size
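p53-null H1299 cells stably carrying temperature-sensitive p53-A138V and a BP100-luciferase reporter were pinned with compounds (4-point, 1:5 series) and held 24 hrs at 37 deg C. Luminescence was read 10 min after detection reagent.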
ELG1 DNA repair: qHTS screen for small molecules that inhibit ELG1-dependent DNA repair in human embryonic kidney (HEK293T) cells expressing luciferase-tagged ELG1; Potency, µM (titrated, usually from 46.1 µM), hits mostly inhibitors; actives 2.3% (n = 330,000); HEK293T ELG1-luciferase reporter, luminescence, 16 h; DNA damage induced by 5-fluorouridine; AID 504467, 2011; further: nearly all actives have a fitted effect of over 55% in size
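Quantitative HTS, concentration-response format. 2,000 cells/well co-treated with 5-fluorouridine and compound, 16 hr in 5% CO2 at 37 °C; ONE-Glo luminescence read after 30 min.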
A number is an active result; - = inactive; ? = inconclusive; . = not tested or not shown; [ ] = remark or other dose. Unless noted, the call rests on the fitted dose curve; in most records, active means well fitted curve in the direction sought with a large enough effect; inconclusive means small, poorly fitted or top-dose-only effect, or another doubt; inactive means no such curve, though single readings can be large; an effect the other way counts as inactive or inconclusive.

SMILES	BRCA1 expr up	RORgamma inh	Gal4-VP16 FLuc	Giardia killer	p53 reactivator	ELG1 DNA repair
COCCn1c(SCc2ccc(C)cc2)nc2c1c(=O)[nH]c(=O)n2C	-	.	.	-	.	.
Cc1ccccc1OCC(=O)Nc1nc2ccccc2[nH]1	-	7.1µM	?	-	-	?
COc1ccc(/C=N/Nc2ncc(C(F)(F)F)cc2Cl)cc1OC	-	?	3.5µM	-	-	-
Cc1nn(Cc2ccc(F)cc2)c(C)c1NC(=O)C1c2ccccc2Oc2ccccc21	-	-	?	-	-	?
Cc1ccc(-c2cc3nc(C)cc(NCc4ccco4)n3n2)cc1	-	?	?	-	?	?
O=c1c2ccccc2nc2n1C(CSCc1ccc(Cl)cc1Cl)CS2 (configuration not stated)	-	-	22µM	-	-	-
Cc1nnc(NC(=O)CSc2nnc3c(n2)[nH]c2ccc(Br)cc23)s1	-	-	-	-	-	-
CC(=O)Nc1sc(N/N=C/c2ccc(O)cc2)nc1-c1ccc(C)cc1	?	-	-	-	?	?
O=C(COC(=O)Cn1cnc2ccccc21)Nc1ccc(Br)cc1	-	.	.	.	.	.
Cc1ccc(C(=O)NC2CCCc3ccccc32)o1 (configuration not stated)	-	-	-	-	-	-
Cc1cc(-c2ccccc2)nc(N/N=C/c2ccc(O)cc2)n1	-	.	.	-	-	-
CC(C)OCCCn1c(=S)[nH]c2ccc(N3CCOCC3)cc2c1=O	-	-	-	-	-	?
O=C(Nc1nnc2n1CCS2)c1ccc(Br)o1	-	3.55µM	7.08µM	-	-	?
COc1ccc(N2C(=O)/C(=C/c3cccs3)NC2=S)cc1	-	10µM	?	-	-	-
Cc1cc(-c2n[nH]c(=S)n2/N=C/C=C/c2ccco2)n[nH]1	-	-	-	-	-	-
Cc1ccccc1NC(=S)NCc1ccc(Cl)cc1	-	2.8µM	4µM	-	-	-
CCCCN1C(=O)C(CC(=O)NCCc2ccccn2)CC(C(=O)N(C)C)=C1C (configuration not stated)	-	.	.	.	.	.
CC(=O)C1=C(c2ccccc2)NC(=S)NC1c1cc(Cl)c(OC(C)C)c(Cl)c1 (configuration not stated)	-	7.08µM	5.01µM	-	-	?
CC(C)(C)N1C(=O)[C@H]2[C@@H](c3ccc(Br)cc3)N3C(=O)N(c4ccc(Br)cc4)C(=O)[C@@]3(Cc3ccccc3)[C@H]2C1=O	-	-	-	-	-	-
COC(=O)c1ccc(-n2nnnc2SCC(=O)Nc2cc(OC)ccc2OC)cc1	-	-[10 µM]	-	-	-	-
C=CCn1c(=S)[nH]c2sc3c(c2c1=O)CCC3	-	0.1µM	?	-	-	-
O=C1CCCCC1Sc1nnc(-c2ccc3c(c2)OCO3)o1 (configuration not stated)	-	0.56µM	0.89µM	-	-	?
COC(=O)CCc1sc(NC2CCCCC2)nc1-c1ccc(OC)cc1	-	-	?	-	-	?
CCN(CC(=O)NCc1ccc(F)cc1)C(=O)COc1ccc(C)c(C)c1	-	-	-	-	-	-
CC(C)[C@H](NC(=O)c1ccc([N+](=O)[O-])cc1Cl)C(=O)N1CCN(C/C=C/c2ccccc2)CC1	-	.	.	-	-	13µM
SMILES	BRCA1 expr up	RORgamma inh	Gal4-VP16 FLuc	Giardia killer	p53 reactivator	ELG1 DNA repair
C/C(=N\OC(=O)c1ccc(Cl)cc1)c1sc(-c2ccccc2)nc1C	3.98µM	-	-	-	?	?
CC(=O)c1sc(N/N=C\c2ccc(Br)cc2)nc1C	3.5µM	?	?	-	?	?
CC(C)C(NC(=O)c1ccccc1F)C(=O)NCC(c1ccco1)N1CCCCC1 (configuration not stated)	-	.	.	-	-	-
O=C(NC1CC1)C1CCN(C(=O)c2ccc(Cl)cc2Cl)CC1	-	-	-	-	-	-
Cc1n[nH]c(=O)c2c(NC(=O)CSc3nc4ccccc4c(=O)n3CCCOC(C)C)oc(C)c12	-	-	-	-	-	-
O=C(Nc1ccccc1)C1=C(c2ccccc2)S(=O)(=O)CCS1(=O)=O	-	0.89µM	2.2µM	-	-	?
O=C(CSc1ccc2nnc(CCNC(=O)c3ccccc3)n2n1)Nc1ccccc1F	-	-	-	-	-	-
CC(=O)c1ccc(N2Cc3ccccc3C2=NC(=O)c2cccs2)cc1	?	-	-	-	-	?
Brc1ccc(-c2ccc(CNCc3ccccn3)o2)cc1	-	?	?	-	-	-
O=S(=O)(c1cccc(-c2csc(N/N=C/c3ccco3)n2)c1)N1CCOCC1	-	-	-	-	-	23.1µM
S=C(NCCc1ccccn1)Nc1ccccc1	-	20µM	?	-	-	?
O=C(Nc1ccc2c(c1)OCCO2)c1ccc(Cl)c(Cl)c1	13µM	-	-	-	-	?
COC(=O)c1ccc2c(=O)n(Cc3ccc(C(=O)NCCCN4CCC(C)CC4)cc3)c(=S)[nH]c2c1	-	?	?	-	-	-
CC1CC=CC2C1C(=O)N(Cc1ccccc1)C2c1ccc2ccccc2c1Br (configuration not stated)	.	?	22.4µM	-	.	.
CCN(CC(=O)NCc1cccs1)c1ccc(S(=O)(=O)N2CCCC2)cn1	-	-	-	-	-	-
FC(F)(F)c1cnc(N/N=C/c2ccncc2)c(Cl)c1	-	13µM	?	-	-	-
Fc1ccccc1CN1CCC(Cc2ccccc2)CC1	-	-	-	-	-	-
COc1ccc(NC(=S)NN2C(C)CCCC2C)cc1 (configuration not stated)	-	7.94µM	7.08µM	-	-	-
COc1cc(=O)[nH]c(SC(C)C(=O)Nc2cccc3ccccc23)n1 (configuration not stated)	-	-	-	-	-	-
Cc1cc(N/N=C/c2ccc(O)cc2)c2cccc(C)c2n1	-	?	17.8µM	-	-	?
COc1ccc(/C=C/C(=O)c2ccoc2)cc1	-	-	-	-	-	?
OCC1(Cc2ccccc2)CCCN(Cc2c[nH]c3ccccc23)C1 (configuration not stated)	-	-	-	-	-	-
O=C(Nc1ccc2c(c1)OCO2)c1ccc2nc[nH]c2c1	5.6µM	?	-	-	-	?

Assay outcomes deposited in PubChem BioAssay by National Center for Advancing Translational Sciences (NCATS).
